Assay results: PubChem BioAssay (Tox21)
Active and inactive are the calls of the source. Unless noted, the call rests on the fitted dose curve; in most records, active means well fitted curve in the direction sought with a large enough effect in the repeat runs; inconclusive means weak or mixed curves; inactive means no such curve, though single readings can be large; an effect the other way counts as inactive or inconclusive.

Assays:
[1] = qHTS assay to test for compound auto fluorescence at 535 nm (green) in HEK293 cells (AID 720680)
[2] = qHTS assay to test for compound auto fluorescence at 460 nm (blue) in HEK293 cell free culture (AID 720681)
Summary of the method: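 Compounds were added to cell-free DMEM with 10% FBS and fluorescence read directly. The blue channel used 405 nm excitation and 460 nm emission, with triamterene as the reference fluorophore.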

[3] = qHTS assay to test for compound auto fluorescence at 535 nm (green) in HEK293 cell free culture (AID 720682)
Summary of the method: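 Measurement is a direct plate read of green fluorescence (485 nm in, 535 nm out) after compound addition to serum-supplemented DMEM lacking cells, with fluorescein used to express intensities.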

[4] = qHTS assay to test for compound auto fluorescence at 590 nm (red) in HEK293 cell free culture (AID 720683)
Summary of the method: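 Cell-free wells of DMEM with 10% FBS received compound, and intrinsic fluorescence was read at excitation/emission 540/590 nm. Values expressed as equivalence to Rose Bengal sodium.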

[5] = qHTS assay to test for compound auto fluorescence at 590 nm (red) in HepG2 cell free culture (AID 720684)
Summary of the method: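 Compound was pinned into wells holding MEM with 10% FBS and no cells, and red fluorescence was read at Ex/Em 540/590 nm. Signal is expressed as auto fluorescence equivalency relative to Rose Bengal sodium.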

[6] = qHTS assay to test for compound auto fluorescence at 460 nm (blue) in HepG2 cell free culture (AID 720685)
Summary of the method: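 Compound (23 nL) or DMSO pinned into cell-free MEM with 10% FBS; blue fluorescence read at 405/460 nm excitation/emission, expressed as auto-fluorescence equivalency to triamterene.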

[7] = qHTS assay to test for compound auto fluorescence at 535 nm (green) in HepG2 cell free culture (AID 720686)
[8] = qHTS assay to test for compound auto fluorescence at 460 nm (blue) in HepG2 cells (AID 720687)
Summary of the method: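 HepG2 cells in MEM with 10% FBS, attached overnight at 37 C, were exposed to compound or DMSO for 1 hr at 37 C, 5% CO2. Blue fluorescence was read at 405/460 nm, with triamterene as reference fluorophore.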

[9] = molecular target: Glucocorticoid receptor (Homo sapiens) (UniProt P04150); assay: qHTS assay to identify small molecule agonists of the glucocorticoid receptor (GR) signaling pathway (AID 720691; active means well fitted activation curve with a large enough effect in the signal ratio in the repeat runs, not every such curve was filed as active; inconclusive means weak or mixed curves, or effect the other way; inactive means no such curve, though single readings can be large or run the other way; the % refers to the signal ratio; further: potency means the concentration at half of the fitted maximal effect)
Summary of the method: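 Reporter read-out: fluorescence intensity following 2 h room-temperature LiveBLAzer B/G FRET substrate loading. Prior step: GR-bla HeLa cells held 4 h, then treated 18 h at 37 C.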

[10] = qHTS assay to identify small molecule antagonists of the glucocorticoid receptor (GR) signaling pathway - cell viability counter screen (AID 720693); further: nearly all actives have a fitted effect of over 55% in size
[11] = qHTS assay for identifying genotoxic compounds that show differential cytotoxicity against isogenic chicken DT40 cell lines with known DNA damage response pathways - Rev3 mutant cell line (AID 743014); further: nearly all actives have a fitted effect of over 55% in size; further: potency means the concentration at half of the fitted maximal effect
[12] = qHTS assay for identifying genotoxic compounds that show differential cytotoxicity against isogenic chicken DT40 cell lines with known DNA damage response pathways - Rad54/Ku70 mutant cell line (AID 743015); further: nearly all actives have a fitted effect of over 60% in size; further: potency means the concentration at half of the fitted maximal effect
[13] = qHTS assay to identify small molecule antagonists of the androgen receptor (AR) signaling pathway - cell viability counter screen (AID 743033; further: nearly all actives have a fitted effect of over 45% in size)
[14] = qHTS assay to identify small molecule antagonists of the androgen receptor (AR) signaling pathway using the MDA cell line - cell viability counter screen (AID 743041; further: nearly all actives have a fitted effect of over 45% in size)
Summary of the method: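 MDA-kb2 AR-luc cells (MMTV-luciferase, AR/GR responsive) treated with compounds plus R1881 agonist for 16 h at 37C. CellTiter-Fluor added at 15.5 h; fluorescence read after 30 min in the same wells.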

[15] = qHTS assay for identifying genotoxic compounds that show differential cytotoxicity against isogenic chicken DT40 cell lines with known DNA damage response pathways - wild type cell line (AID 743012); further: nearly all actives have a fitted effect of over 60% in size; further: potency means the concentration at half of the fitted maximal effect
Summary of the method: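 Using parental DT40 (300 cells/well), compounds delivered in DMSO incubate 40 h at 37 C/5% CO2. CellTiter-Glo reagent then stands 30 min at room temperature, and luminescence gives cell viability.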

[16] = molecular target: Glucocorticoid receptor (Homo sapiens) (UniProt P04150); assay: qHTS assay to identify small molecule antagonists of the glucocorticoid receptor (GR) signaling pathway (AID 720692; active means well fitted inhibition curve with a large enough effect in the signal ratio in the repeat runs, not every such curve was filed as active; inconclusive means weak or mixed curves, or effect the other way; inactive means no such curve, though single readings can be large or run the other way; the % refers to the signal ratio)
Summary of the method: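 Dexamethasone (5 nM final) stimulated a stably integrated GRE-beta-lactamase reporter in HeLa cells during 18 h co-incubation with compounds; signal was quantified as fluorescence intensity of B/G FRET substrate after 2 h.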

[17] = molecular target: Androgen receptor (Homo sapiens) (UniProt P10275); assay: qHTS assay to identify small molecule antagonists of the androgen receptor (AR) signaling pathway (AID 743035; active means well fitted inhibition curve with a large enough effect in the signal ratio in the repeat runs, not every such curve was filed as active; inconclusive means weak or mixed curves, or effect the other way; inactive means no such curve, though single readings can be large or run the other way; the % refers to the signal ratio)
Summary of the method: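 Using qHTS, AR-UAS-bla GripTite HEK293 cells received compound, then R1881, and were cultured 16 h at 37C/5% CO2 before a 2 h room-temperature LiveBLAzer B/G FRET substrate step and fluorescence measurement.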

[18] = molecular target: Androgen receptor (Homo sapiens) (UniProt P10275); assay: qHTS assay to identify small molecule agonists of the androgen receptor (AR) signaling pathway (AID 743036; active means well fitted activation curve with a large enough effect in the signal ratio in the repeat runs, with a control signal flat, not every such curve was filed as active; inconclusive means weak or mixed curves, or effect the other way; inactive means no such curve, though single readings can be large or run the other way; the % refers to the signal ratio)
Summary of the method: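 Beta-lactamase under UAS control, stably integrated in HEK293 GripTite cells, reports receptor activation. After 16 h compound treatment, cells received FRET substrate for 2 h at room temperature before fluorescence reading.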

[19] = molecular target: Androgen receptor (Homo sapiens) (UniProt P10275); assay: qHTS assay to identify small molecule agonists of the androgen receptor (AR) signaling pathway using the MDA cell line (AID 743040; further: nearly all actives have a fitted effect of over 20% in size; further: potency means the concentration at half of the fitted maximal effect)
Summary of the method: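 MDA-kb2 breast carcinoma cells carrying MMTV-luciferase (responsive to AR and GR), plated 5 h then treated 16 h with compounds at 37C, 0% CO2. Read-out was ONE-Glo luminescence after 30 min at room temperature.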

[20] = molecular target: Androgen receptor (Homo sapiens) (UniProt P10275); assay: qHTS assay to identify small molecule antagonists of the androgen receptor (AR) signaling pathway using the MDA cell line (AID 743042; further: nearly all actives have a fitted effect of over 55% in size)
Summary of the method: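 MDA-kb2 breast carcinoma cells carrying MMTV-luciferase (AR/GR responsive) were co-treated with compounds and the agonist R1881 for 16 h at 37C. Inhibition read as ONE-Glo luminescence; CellTiter-Fluor fluorescence measured in parallel for cytotoxicity.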

Measured: Potency

Androgen receptor (Homo sapiens), sequence (P10275 whole entry, looked up): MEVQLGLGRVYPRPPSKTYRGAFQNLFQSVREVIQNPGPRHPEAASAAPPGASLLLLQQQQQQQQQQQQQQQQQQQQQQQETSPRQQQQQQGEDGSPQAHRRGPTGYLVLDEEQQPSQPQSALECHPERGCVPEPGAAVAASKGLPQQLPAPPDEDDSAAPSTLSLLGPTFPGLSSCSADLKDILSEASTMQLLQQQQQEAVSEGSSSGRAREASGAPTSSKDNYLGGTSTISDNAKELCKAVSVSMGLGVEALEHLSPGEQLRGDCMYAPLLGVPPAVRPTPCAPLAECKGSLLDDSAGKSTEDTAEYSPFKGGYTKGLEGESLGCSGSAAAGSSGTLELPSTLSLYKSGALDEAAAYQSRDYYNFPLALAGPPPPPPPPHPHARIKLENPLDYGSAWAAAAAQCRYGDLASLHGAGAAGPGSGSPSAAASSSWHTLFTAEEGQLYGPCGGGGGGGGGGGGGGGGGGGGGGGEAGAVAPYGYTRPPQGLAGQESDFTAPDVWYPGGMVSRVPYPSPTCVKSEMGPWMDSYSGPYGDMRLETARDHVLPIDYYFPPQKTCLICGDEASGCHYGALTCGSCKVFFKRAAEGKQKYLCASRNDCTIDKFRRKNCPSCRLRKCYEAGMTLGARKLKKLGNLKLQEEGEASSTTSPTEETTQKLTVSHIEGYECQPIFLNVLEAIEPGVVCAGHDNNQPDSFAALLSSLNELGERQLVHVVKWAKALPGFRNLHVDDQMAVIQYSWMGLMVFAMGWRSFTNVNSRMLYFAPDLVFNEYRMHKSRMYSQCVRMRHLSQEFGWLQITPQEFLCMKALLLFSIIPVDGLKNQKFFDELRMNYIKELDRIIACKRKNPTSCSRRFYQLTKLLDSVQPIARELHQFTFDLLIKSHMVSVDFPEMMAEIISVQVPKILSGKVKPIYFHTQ
Glucocorticoid receptor (Homo sapiens), sequence (P04150 whole entry, looked up): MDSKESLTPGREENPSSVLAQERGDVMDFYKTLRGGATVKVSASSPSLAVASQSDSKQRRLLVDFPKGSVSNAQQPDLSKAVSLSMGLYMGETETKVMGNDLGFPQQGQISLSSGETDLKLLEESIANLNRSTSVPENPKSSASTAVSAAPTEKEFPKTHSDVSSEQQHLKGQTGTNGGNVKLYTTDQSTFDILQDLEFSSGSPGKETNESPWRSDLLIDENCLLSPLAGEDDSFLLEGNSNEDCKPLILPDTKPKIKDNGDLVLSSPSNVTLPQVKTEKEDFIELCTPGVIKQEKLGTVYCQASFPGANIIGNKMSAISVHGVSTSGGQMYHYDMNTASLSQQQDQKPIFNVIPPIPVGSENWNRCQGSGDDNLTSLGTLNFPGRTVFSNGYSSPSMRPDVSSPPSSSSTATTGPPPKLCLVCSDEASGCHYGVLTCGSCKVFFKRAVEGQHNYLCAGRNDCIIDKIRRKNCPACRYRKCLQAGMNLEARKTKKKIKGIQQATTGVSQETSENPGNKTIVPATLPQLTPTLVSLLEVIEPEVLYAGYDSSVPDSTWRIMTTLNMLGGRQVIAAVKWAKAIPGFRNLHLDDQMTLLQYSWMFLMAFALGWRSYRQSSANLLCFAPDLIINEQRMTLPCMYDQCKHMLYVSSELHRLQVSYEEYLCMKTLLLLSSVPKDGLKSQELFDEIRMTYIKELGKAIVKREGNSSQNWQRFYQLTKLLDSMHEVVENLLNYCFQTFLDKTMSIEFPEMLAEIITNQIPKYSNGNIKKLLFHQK

CCCCCCCCCCCCCCCCCCOCC(O)CO (stereo unspecified)
active: [9] 0.952 µM [inconclusive]
not listed: [15] | [16] | [17] | [18] | [19] | [20]
inactive: all other assays above

CC(C)CCCC(C)CCCC(C)CCCCC(C)CCCC(C)CCCC(C)C (stereo unspecified)
not listed: [11] | [16] | [17] | [18] | [19] | [20]
inactive: all other assays above

CCO[Si](C)(OCC)OCC
not listed: [16] | [17] | [18] | [19] | [20]
inactive: all other assays above

COC(=O)[C@H]1[C@H]2C[C@@H]3c4[nH]c5cc(OC)ccc5c4CCN3C[C@H]2C[C@@H](OC(=O)COc2ccc(OC)cc2)[C@@H]1OC
active: [15] 21.1 µM | [11] 33.5 µM | [12] 18.8 µM
not listed: [13] | [16] | [17] | [18] | [19] | [20]
inactive: all other assays above

C[N+](C)(C)CC[N+]1(C)Cc2c(Cl)c(Cl)c(Cl)c(Cl)c2C1
not listed: [10] | [17] | [18] | [19] | [20]
inactive: all other assays above

CC(C)(O)C(=O)c1ccc(OCCO)cc1
not listed: [10] | [15] | [17] | [18] | [19] | [20]
inactive: all other assays above

OCCN1C[C@H](O)[C@@H](O)[C@H](O)[C@H]1CO
not listed: [10]
inactive: all other assays above

C=C(C)C1CC=C(C)C(O)C1 (stereo unspecified)
not listed: [15] | [16] | [17] | [18] | [19] | [20]
inactive: all other assays above

CCCCCCOC(=O)CC(CC(=O)OCCCCCC)(OC(=O)CCC)C(=O)OCCCCCC
not listed: [10] | [17]
inactive: all other assays above

c1ccc2cnncc2c1
not listed: [10] | [15] | [17] | [18] | [19] | [20]
inactive: all other assays above

Cc1nc(-c2ccc(OCC(C)C)c(C#N)c2)sc1C(=O)O
active: [19] 1.19 µM
not listed: [11] | [12] | [16] | [17] | [18]
inactive: all other assays above

C=CC(=O)N1CCOCC1
not listed: [15] | [16] | [17] | [18] | [19] | [20]
inactive: all other assays above

Cc1ncc(CSSCc2cnc(C)c(O)c2CO)c(CO)c1O
not listed: [10] | [17]
inactive: all other assays above

NCCN1CCNC1=O
not listed: [11] | [15] | [17] | [18] | [19] | [20]
inactive: all other assays above

C=CCOc1nc(OCC=C)nc(OCC=C)n1
not listed: [11] | [12] | [14] | [15] | [17] | [18] | [19] | [20]
inactive: all other assays above

CO[Si](OC)(OC)OC
not listed: [10] | [11] | [12] | [15] | [17] | [18] | [19] | [20]
inactive: all other assays above
